Usually viability stands for a read-out of living cells in per cent, often relative to untreated cells. In general, inhibition refers to the change of the read-out against control, counted positive when it falls.

From PubChem BioAssay come the findings set out here.

Records with an inconclusive call do not appear. Activity calls are given as the source filed them.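 Rule for the calls, unless noted: active = viability at or below 27.92% in each of two runs, the all-compound median minus 4 SD; inconclusive = no clear call, values can overlap the other calls; inactive = the rest.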

The nature of experiment [1]: Her2 expression decrease, cell viability multiplex – SKBR3 breast tumor cells, AlphaScreen, ATP viability, primary screen (AID 461;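 active = Her2 level under about 52% in both replicate screens, with viability over 70% of control, limit read from the data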;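 for Her2 level: lower value means less Her2 protein in the cells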;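 for viability: percent of carrier control wells set as 100% viability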). Particulars: SKBR3 Her2 protein level, 18-24 h, measured here: SKBR3 viability, ATP luminescence, at 10 µM.
The target in experiment [2] is Receptor tyrosine-protein kinase erbB-2 (Homo sapiens) (UniProt P04626). Described as above. Particulars: 18-24 h, at 10 µM, stronger effect = lower value.
A short description of experiment [3]: reduced viability of SK-BR-3 breast cancer cells – cell-based, 24 h, human, pilot screen (AID 572;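 active = viability at or below 10% of carrier control in both of two separate runs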;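 note: compound exposure lasted between 18 and 24 h rather than exactly 24 h; 100% = carrier-treated control wells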). Particulars: SK-BR-3 viability, CellTiter-Glo luminescence, at 10 µM, stronger effect = lower value. For orientation: Cellular ATP, detected with luciferase, serves as a proxy for viable cell number.
Experiment [4] can be described thus: HUVEC growth inhibition – cell-based, human, primary screen (AID 575;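 active = viability at or below 30% in both replicate assays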;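 note: 100% = median of untreated cell wells with 0.1% DMSO on each plate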). Particulars: HUVEC proliferation, CellTiter-Glo luminescence, 72 h; at 10 µM; stronger effect = lower value.
A short description of experiment [5]: H69AR cell proliferation blockers – human, duplicate replicates, primary screen (AID 580;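 active = viability at or under a set limit in both replicates, limit being median viability minus 3 SD, cut at about 48% in these data, passing the limit was not always enough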;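 note: 100% = mean luminescence of untreated wells and 0% = no signal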). As to conditions: H69AR lung tumor cells viability, ATP luminescence, 72 h; at 10 µM; stronger effect = lower value.
The nature of experiment [6]: MRP1 drug-resistance reversers in H69AR cells – cell-based, doxorubicin co-treatment, pilot screen (AID 601;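 active = viability loss from added drug above about 55%, and viability with drug at most 40%, in both replicates, limit read from the data, passing the limit was not always enough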). As to conditions: CellTiter-Glo, 72 h, at 10 µM; for differential viability (reversal): stronger effect = higher value.
Experiment [7] is described as follows: yeast transport mutant growth inhibition pilot in 384-well plates, post-Golgi transport modulator project (AID 636; in the data active = inhibition above about 31%). As to conditions: absorbance 615 nm, about 18 h, stronger effect = higher value.
Experiment [8] in a line: growth suppression of yeast trafficking mutant, preliminary HTS, modulators of trafficking downstream of Golgi apparatus project, 1536-format plate, OD 615 nm (AID 637; in the data active = inhibition above about 30%). As to conditions: yeast transport mutant growth, absorbance 615 nm, 18 h; stronger effect = higher value.
Experiment [9] is described as follows: S. cerevisiae growth inhibition in permissive medium (OD615), pilot counter-assay for S. cerevisiae lifespan shortening project, permissive growth control (AID 705;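 active = growth inhibition above 25% in both replicates, a cutoff set 3 SD above the mean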). Particulars: OD615, 24 h, at 10 µM, stronger effect = higher value.
Experiment [10] is described as follows: S. cerevisiae growth inhibition in restrictive medium, OD615, pilot screen, restrictive growth control, yeast lifespan reduction project (AID 706;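 active = growth inhibition above a set limit, 3 SD over mean compound inhibition, in both replicates, cut at about 43% in these data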;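 note: modified DeaD lifespan yeast strain shifted to restrictive glucose medium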). Particulars: OD615, 48 h, at 10 µM, stronger effect = higher value.
Experiment [11] is described as follows: doxorubicin toxicity protection in MRP-1 cells – H69AR cells, CellTiter-Glo, duplicate, MRP-1 activator project, pilot screen (AID 807;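 active = viability increase at or above a cutoff of the median across tested compounds plus 3 SD, cut at about 8.5% in these data, passing the limit was not always enough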;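 note: compound pretreatment 18-22 h then 72 h combined with doxorubicin; 0% = doxorubicin alone and 100% = vehicle without doxorubicin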). Particulars: H69AR viability with doxorubicin, CellTiter-Glo luminescence; at 10 µM; stronger effect = higher value.
Experiment [12] can be described thus: viability of HCT116 without oncogenic beta-catenin – human colon tumor cells, pilot screen (AID 823;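 active = cell viability at or below a set limit in both duplicate runs, the limit being the all-compound median minus 4 SD, cut at about 23% in these data, passing the limit was not always enough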;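 note: 0% = wells killed by 20 µM Hyamine and 100% = untreated DMSO cell wells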). As to conditions: HCT116 beta-catenin knockout viability, CellTiter-Glo, 60 h; at 10 µM; stronger effect = lower value.
Experiment [13] in a line: viability of PTEN-null HCT116 cells – cell-based, HCT116 clonal line, CellTiter-Glo, pilot screen (AID 824).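 Note: 0% = 20 µM Hyamine control and 100% = vehicle cell control.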 As to conditions: HCT116 PTEN-deleted viability, 60 h, at 10 µM, stronger effect = lower value.
A short description of experiment [14]: RAM pathway blockade in budding yeast – dse1pr::URA3 reporter, 5-FOA selection, pilot screen (AID 869;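 active = inhibition over a set limit, the all-compound mean plus 3 SD, in both replicate runs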;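 note: 0% = DMSO wells with no growth and 100% = 10 µM 1-NA-PP1 with full growth; RAM network block rescues cells from 5-FOA so hits raise OD615 growth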). Particulars: S. cerevisiae dse1pr::URA3 5-FOA growth, OD615, 2 d; at 10 µM; stronger effect = higher value; strain carries analog-sensitive mutant Cbk1 kinase.
Experiment [15] can be described thus: RAM signaling pathway blockade in yeast – S. cerevisiae, Pdr1DBD-CYC8 efflux-inhibited sensitized strain, primary screen (AID 1298;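 active = RAM network inhibition above 8.4% in each of two replicates, 3 SD over the compound average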;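 note: 0% = DMSO untreated cells without growth and 100% = 10 µM 1-NA-PP1 full growth; higher means more yeast growth rescued from 5-FOA killing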). Particulars: S. cerevisiae cbk1-as DSE1-URA3 strain, 5-FOA growth OD615, 2 d; at 50 µM; stronger effect = higher value.
The mark [16] stands for this setting: H69AR cells + 2 uM doxorubicin, measured here: viability with 2 uM doxorubicin, stronger effect = lower value.
Where [17] appears, read: H69AR cells, compound alone cytotoxicity.

Sequence of Receptor tyrosine-protein kinase erbB-2 (Homo sapiens) (P04626 whole entry, looked up): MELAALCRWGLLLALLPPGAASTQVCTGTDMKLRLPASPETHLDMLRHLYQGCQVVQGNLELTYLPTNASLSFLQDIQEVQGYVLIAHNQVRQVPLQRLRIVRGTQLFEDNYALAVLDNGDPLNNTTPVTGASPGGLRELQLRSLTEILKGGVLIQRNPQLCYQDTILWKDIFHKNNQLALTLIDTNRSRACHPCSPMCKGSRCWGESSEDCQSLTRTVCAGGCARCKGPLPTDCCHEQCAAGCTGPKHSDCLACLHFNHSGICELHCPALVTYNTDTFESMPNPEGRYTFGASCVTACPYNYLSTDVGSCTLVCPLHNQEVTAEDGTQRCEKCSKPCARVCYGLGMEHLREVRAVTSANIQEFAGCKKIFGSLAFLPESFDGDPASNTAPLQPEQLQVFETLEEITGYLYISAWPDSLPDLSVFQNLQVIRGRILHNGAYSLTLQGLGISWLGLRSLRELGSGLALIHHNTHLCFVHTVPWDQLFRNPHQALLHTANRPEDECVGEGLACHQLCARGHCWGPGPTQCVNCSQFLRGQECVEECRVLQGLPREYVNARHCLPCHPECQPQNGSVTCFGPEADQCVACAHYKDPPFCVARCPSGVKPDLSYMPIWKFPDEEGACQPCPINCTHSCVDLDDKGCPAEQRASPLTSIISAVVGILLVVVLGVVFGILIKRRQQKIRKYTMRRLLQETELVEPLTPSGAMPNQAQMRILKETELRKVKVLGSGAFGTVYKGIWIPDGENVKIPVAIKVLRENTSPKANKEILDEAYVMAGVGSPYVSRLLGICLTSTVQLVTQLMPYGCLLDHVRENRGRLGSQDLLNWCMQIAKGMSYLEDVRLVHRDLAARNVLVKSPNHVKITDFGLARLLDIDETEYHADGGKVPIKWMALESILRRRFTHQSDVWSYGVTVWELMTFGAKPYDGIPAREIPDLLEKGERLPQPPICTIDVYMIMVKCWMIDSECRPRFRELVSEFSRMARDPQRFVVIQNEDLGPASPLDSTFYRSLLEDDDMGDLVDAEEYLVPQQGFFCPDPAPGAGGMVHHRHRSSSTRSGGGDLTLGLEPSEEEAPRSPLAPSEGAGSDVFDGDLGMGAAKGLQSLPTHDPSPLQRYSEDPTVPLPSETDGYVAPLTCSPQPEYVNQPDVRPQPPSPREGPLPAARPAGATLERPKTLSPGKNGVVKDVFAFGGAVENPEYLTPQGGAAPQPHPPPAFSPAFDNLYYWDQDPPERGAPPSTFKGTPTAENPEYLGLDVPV

As to `CN1CCN(C(=O)C2CCN(S(=O)(=O)c3ccc4c(c3)oc(=O)n4C)CC2)CC1`, the viability in experiment [1] is 89%; in experiment [3], 89% (inactive); in experiment [4], 94.4% (inactive); in experiment [5], 107% (inactive); in [6] (setting [16]) it was 92.4%; in [6] (setting [17]) it was 107%. The viability in experiment [12] and in experiment [13] was 102% (inactive) each time. Moreover, the Her2 level in experiment [2] was 104% (inactive). Also, the differential viability (reversal) in experiment [6] (H69AR cells + 2 uM doxorubicin) is 14.3% (inactive). Also, the values for the inhibition in experiment [7], in [8] and in experiment [14] were -2.95% (inactive), 9.5% (inactive) and 2.46% (inactive), respectively. The growth inhibition in experiment [9] is -6.74% (inactive); in experiment [10] it was -5.41% (inactive). Also, in experiment [11], the viability increase was 1.79% (inactive). In experiment [15], the RAM network inhibition is 3.79% (inactive).
For the molecule `Cc1cccc(Cn2c(SCC(=O)Nc3ccccc3)nc3c2c(=O)[nH]c(=O)n3C)c1`, the viability in experiment [1] was 81.5%; in experiment [3], 81.5% (inactive); in [4] it was 93.9% (inactive); in experiment [5] it was 81.8% (inactive); in experiment [6] (setting [16]) it was 81.8%; in experiment [6] (setting [17]), 81.8%. The viability in experiment [12] is 91% (inactive); in experiment [13] it was 71% (inactive). In addition, in experiment [2], the Her2 level is 97% (inactive). Besides, the differential viability (reversal) in [6] (H69AR cells + 2 uM doxorubicin) was -0.02% (inactive). Besides, the inhibition in experiment [7] is -1.33% (inactive); in experiment [8], 0% (inactive); in [14] it was 1.79% (inactive). The growth inhibition in experiment [9] was -12.4% (inactive); in experiment [10], -8.03% (inactive). Besides, the viability increase in [11] is -1.01% (inactive). Further, the RAM network inhibition in experiment [15] is 5.01% (inactive).
Turning to `Cc1ccc(C(=O)OCC(=O)Nc2ccc3c(c2)OCO3)o1`, the viability was 110% in [1]; 110% (inactive) in [3]; 102% (inactive) in experiment [4]; 97.3% (inactive) in experiment [5]; 95.3% in experiment [6] (setting [16]); 97.3% in experiment [6] (setting [17]). Moreover, the viability was 97.6% (inactive) in [12] and 99.3% (inactive) in experiment [13]. Further, the Her2 level in experiment [2] is 118% (inactive). Also, in experiment [6] (H69AR cells + 2 uM doxorubicin), the differential viability (reversal) is 1.98% (inactive). Also, the inhibition was -2.16% (inactive) in experiment [7], -5.87% (inactive) in [8] and 0.95% (inactive) in experiment [14]. Also, the growth inhibition in [9] is -4.63% (inactive); in experiment [10], -8.6% (inactive). For the same molecule, the viability increase in [11] is -1.03% (inactive). For the same molecule, the RAM network inhibition in experiment [15] is 2.58% (inactive).
`CCCOC(=O)C1C2C=CC3(CN(c4cccc(Cl)c4)C(=O)C13)O2` (stereo not given): the viability in [1] is 102%; in [3], 102% (inactive); in experiment [4] it was 90.4% (inactive); in [5] it was 83% (inactive); in experiment [6] (setting [16]), 93.8%; in experiment [6] (setting [17]), 83%. Besides, the viability in [12] is 101% (inactive); in [13] it was 97.4% (inactive). Also, the Her2 level in experiment [2] is 85% (inactive). In experiment [6] (H69AR cells + 2 uM doxorubicin), the differential viability (reversal) was -10.8% (inactive). Further, the values for the inhibition in experiment [7], in [8] and in experiment [14] were -2.93% (inactive), -0.16% (inactive) and -0.245% (inactive), respectively. For the same molecule, the growth inhibition in experiment [9] was -4.19% (inactive); in experiment [10] it was -9.97% (inactive). For the same molecule, the viability increase in [11] was -2.05% (inactive). The RAM network inhibition in experiment [15] was 3.71% (inactive).
Take `CC(C)(C)NC(=O)CC(CC(=O)O)c1ccccc1` (stereo not given): the viability in [1] was 112%; in experiment [3] it was 112% (inactive); in [4], 110% (inactive); in experiment [5] it was 88.5% (inactive); in experiment [6] (setting [16]), 97%; in experiment [6] (setting [17]) it was 88.5%. Further, the viability in experiment [12] is 106% (inactive); in experiment [13], 101% (inactive). Besides, the Her2 level in experiment [2] was 117% (inactive). Also, in [6] (H69AR cells + 2 uM doxorubicin), the differential viability (reversal) was -8.51% (inactive). For the same molecule, the inhibition in experiment [7] was -4.27% (inactive); in [8], 7.67% (inactive); in experiment [14] it was 2.61% (inactive). In addition, the growth inhibition in experiment [9] was -11.7% (inactive); in [10] it was 3.69% (inactive). In addition, the viability increase in [11] was -0.99% (inactive). Also, the RAM network inhibition in experiment [15] was -1.67% (inactive).
